Measured values reported in PubChem BioAssay AID1850 (Southern Research Specialized Biocontainment Screening …, 2009).
Screen size: about 310,000 compounds; about 1,000 (0.32%) were called active. The rule behind the calls is not given here. Not all results are given here. Results with a measured potency or affinity are listed apart.

Experiment: Inhibition of PhoP regulon, Salmonella typhi GFP reporter cells, confirmation, 4 h (AID 1850);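 note: 0% = induced wells with vehicle and 100% = uninduced wells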
Settings: Salmonella Typhi PhoP-promoter GFP reporter, fluorescence, at 50 µM, hits give high values

| SMILES | inhibition |
| --- | --- |
| O=C(NCCO)c1cccc(Cl)c1 | -3.96% (inactive) |
| O=C1CCC([N+](=O)[O-])C(c2cc3c(cc2Cl)OCO3)N1 (stereo unspecified) | 3.32% (inactive) |
| COC(=O)c1cc(C(=O)c2ccc(Cl)cc2)n2c(=O)/c(=C\N(C)C)sc12 | 4.66% (inactive) |
| O/N=C/c1ccc(OCc2ccccc2)c(Br)c1 | 17.4% (inactive) |
| O/N=C/c1ccc(OCc2ccccc2F)c(Cl)c1 | -2.37% (inactive) |
| Cc1cc(C)cc(NC(=O)CSc2nc3ccccc3nc2N2CCCC2)c1 | 11.5% (inactive) |
| CNCCc1c[nH]c2ccccc12 | 10.1% (inactive) |
| CN(C)CCCNc1nc(-c2ccccc2)nc2ccccc12 | -2.17% (inactive) |
| CN(C)CCCNc1c2c(nc3ccccc13)CCC2 | 5.26% (inactive) |
| OCCNc1c2ccccc2nc2ccccc12 | 11.8% (inactive) |
| Fc1cccc(NCCc2c[nH]c3ccccc23)n1 | 3.37% (inactive) |
| OCCNc1c2c(nc3ccccc13)CCCC2 | -3.18% (inactive) |
| N#CCCN(C(=O)COC(=O)c1ccc(CNS(=O)(=O)c2ccc(F)c(Cl)c2)cc1)c1ccc(F)cc1 | -2.96% (inactive) |
| Cc1ccc(CNC(=O)C2CCCN(c3nn4c(=O)cc(C)nc4s3)C2)cc1 (stereo unspecified) | -0.07% (inactive) |
| CCC1=C2CC[C@H]3C(=O)N(C)C(=O)[C@H]3[C@H]2[C@@]2(Cc3ccccc3)C(=NCC(=O)OC)OC(=O)N2C1=O | -11.3% (inactive) |
| CC(Sc1nnc(-c2ccccc2Br)o1)C(=O)N1CCOCC1 (stereo unspecified) | 0.36% (inactive) |
| O=C(NCC1CCCO1)c1cccc(NC(=O)c2ccc(Br)cc2)c1 (stereo unspecified) | -6.91% (inactive) |
| CC(C)c1ccc(NC(=O)CSc2nc3ccsc3c(=O)n2Cc2ccc(C(=O)O)cc2)cc1 | -12% (inactive) |
| COC(=O)CC1=C(C(=O)OC)C(c2ccc3c(c2Cl)OCO3)C(C#N)=C(N)O1 (stereo unspecified) | -2.85% (inactive) |
| CCC(=C(c1ccc(OC)cc1)c1ccc(OC)cc1)c1cn(CC(O)CN(CCO)CCO)c2ccccc12 (stereo unspecified) | 1.98% (inactive) |
| COc1ccccc1-n1c(SCC(=O)Nc2ccc(F)cc2)nc2c(c1=O)SCC2 | 4.39% (inactive) |
| C=CCn1c2ccccc2n2nc(C)c(=O)nc12 | 5.77% (inactive) |
| COc1ccc(/C=C/C(=O)NCCCc2ccccc2)cc1 | 2.3% (inactive) |
| COc1ccc(NC(=O)Cc2ccccc2)cc1 | -3.71% (inactive) |

| SMILES | inhibition |
| --- | --- |
| CCNC(=S)N1CCNC(=O)C1CC(=O)OC (stereo unspecified) | -0.49% (inactive) |
| C=CCSC(=S)NC1CCS(=O)(=O)C1 (stereo unspecified) | 4.24% (inactive) |
| CCCSC(=S)NC1CCS(=O)(=O)C1 (stereo unspecified) | 14.2% (inactive) |
| COCCSc1nnc(NC(=O)C2CCCO2)s1 (stereo unspecified) | -16.4% (inactive) |
| CN1CCN(C(c2ccc(C(F)(F)F)cc2)c2cc(Cl)c3cccnc3c2O)CC1 (stereo unspecified) | 2.9% (inactive) |
| CCN1CCN(C(c2ccc(C(F)(F)F)cc2)c2ccc3cccnc3c2O)CC1 (stereo unspecified) | -8.31% (inactive) |
| CN1CCN(C(c2cccnc2)c2ccc3cccnc3c2O)CC1 (stereo unspecified) | 4.05% (inactive) |
| Oc1c(C(c2ccc(Cl)cc2)N2CCCC2)cc(Cl)c2cccnc12 (stereo unspecified) | -16.5% (inactive) |
| Oc1c(C(c2ccccn2)N2CCCCC2)cc(Cl)c2cccnc12 (stereo unspecified) | 20.3% (inactive) |
| CN1CCN(C(c2ccccn2)c2cc(Cl)c3cccnc3c2O)CC1 (stereo unspecified) | -16.9% (inactive) |
| Oc1c(C(c2ccccn2)N2CCC(Cc3ccccc3)CC2)cc(Cl)c2cccnc12 (stereo unspecified) | -1.4% (inactive) |
| CC(=O)NC(c1ccc(C)cc1)c1cc(Cl)c2cccnc2c1O (stereo unspecified) | -5% (inactive) |
| CCOCCOC(=O)c1ccc(-n2cncn2)nc1 | 19.6% (inactive) |
| Cn1c(NC(=O)CC2CCCCC2)cc(=O)n(C)c1=O | -13.1% (inactive) |
| C/C(=N\Nc1nc2ccccc2[nH]1)c1ccc2c(c1)OCCO2 | 11.8% (inactive) |
| COc1ccc(Br)cc1C(=O)NC(=S)Nc1c(C)n(C)n(-c2ccccc2)c1=O | 14.4% (inactive) |
| CC1(c2ccccc2)NC(=O)N(CC(=O)NCCC2=CCCCC2)C1=O (stereo unspecified) | 0.28% (inactive) |
| O=C(CC12CC3CC(CC(C3)C1)C2)NC(Cc1ccccc1)C(=O)O (stereo unspecified) | -9.42% (inactive) |
| CNC[C@H](CC1CCCCC1)NC[C@H](NCCC1CCCC1)[C@H](C)O | 22.8% (inactive) |
| CNC[C@H](CC1CCCCC1)NC[C@H](CO)NCCc1cccc(C(F)(F)F)c1 | 10.8% (inactive) |
| CCC[C@@H](CNC)NC[C@H](Cc1ccccc1)NCCCCc1ccccc1 | 3.99% (inactive) |
| CCC[C@@H](CN[C@@H](CNC)C(C)C)NCCCCc1ccccc1 | 16.7% (inactive) |
| CNC[C@H](CC1CCCCC1)NC[C@H](CO)NCC1(c2ccccc2)CC1 | -8.16% (inactive) |
| CC(C)n1nc(C(=O)OCC(=O)N(C)C2CCS(=O)(=O)C2)c2ccccc2c1=O (stereo unspecified) | -1.06% (inactive) |

| SMILES | inhibition |
| --- | --- |
| COCCn1c(SCc2cccc(F)c2)nc2cc(C(=O)OC)ccc2c1=O | 6.64% (inactive) |
| O=C(c1cc(-c2cccc(O)c2)on1)N1CCCCCC1 | 14.9% (inactive) |
| CN(C)S(=O)(=O)c1cccc(NC(=O)COc2ccc(C(=O)c3ccccc3)cc2)c1 | -35.4% (inactive) |
| COc1ccc(CCn2c(-n3nc(C)cc3C)nc3c2c(=O)[nH]c(=O)n3C)cc1 | 0.46% (inactive) |
| O=C(NCC(=O)N1CCCCC1)c1ccc(Br)o1 | 20.3% (inactive) |
| N#C/C(=N\Nc1ccc(S(=O)(=O)N2CCOCC2)cc1)C(N)=S | 6.96% (inactive) |
| O=C(Nc1ccc(SC(F)F)cc1)C1CC(=O)N(Cc2ccccc2)C1 (stereo unspecified) | 17.5% (inactive) |
| OCC1(Cc2ccc(Cl)cc2)CCN(Cc2ccc(F)c(F)c2)CC1 | 1.77% (inactive) |
| CCn1c(=O)n(CC)c2cc(NC(=O)c3ccccc3Cl)ccc21 | -4.48% (inactive) |
| C/C(CC(=O)Nc1ccc2c(c1)OCO2)=N\NC(=O)OC(C)(C)C | 1.68% (inactive) |
| Cc1ccc(C(=O)Nc2cccc(NC(=O)c3cccs3)c2)c(C)c1 | -6.14% (inactive) |
| Cc1cc(C)c(S(=O)(=O)NCCCn2ccnc2)c(C)c1 | -3.5% (inactive) |
| CCCCC[n+]1cccc2c3ccccc3ccc21 | 0.18% (inactive) |
| CCCCCCCCCCCCCCCC[n+]1cccc2ccccc21 | -4.68% (inactive) |
| O=C(C[n+]1cc(-c2ccc(F)cc2)n2c1CCC2)N1c2ccccc2Sc2ccccc21 | -2.79% (inactive) |
| COc1ccc(-c2c[n+](CC(=O)N3c4ccccc4Sc4ccccc43)c3n2CCC3)cc1 | 18.6% (inactive) |
| Cc1ccc(-c2c[n+](CC(=O)N3c4ccccc4Sc4ccccc43)c3n2CCC3)cc1 | 6.09% (inactive) |
| O=C(C[n+]1cc(-c2ccccc2)n2c1CCC2)N1c2ccccc2Sc2ccccc21 | 13.9% (inactive) |
| CC/C(=N\NC(=O)c1ccncc1)C12CC3CC(CC(C3)C1)C2 | 8.69% (inactive) |
| CCOC(=O)N1CCC(=NNC(=O)COc2ccc(C#N)cc2)CC1 | -4.18% (inactive) |
| COc1ccc(OC)c(CCNC(=O)c2sc3nc4n(c(=O)c3c2C)CCC4)c1 | 4.26% (inactive) |
| Cc1occc1C(=O)N/N=C/c1ccc(Br)s1 | 1.4% (inactive) |
| Cc1ccc(/C=N/NC(=O)c2ccoc2C)s1 | 0.98% (inactive) |
| CC(/C=N\NC(=O)CN1CCN(S(=O)(=O)c2ccc(C)cc2)CC1)=C\c1ccccc1 | -12% (inactive) |

| SMILES | inhibition |
| --- | --- |
| CCOC(=O)[C@H]1[C@H]2COc3ccccc3[C@@H]2N2C(=O)c3ccccc3NC(=O)[C@@]12C | -4.39% (inactive) |
| CCCOc1ccc(-c2nc(N3CCN(C)CC3)c3ccccc3n2)cc1 | 9.86% (inactive) |
| O=C(NC(c1ccccc1)c1cc(Cl)c2cccnc2c1O)c1cccnc1 (stereo unspecified) | -1.98% (inactive) |
| O=C(O)COc1ccccc1C(Nc1ccccn1)c1cc(Cl)c2cccnc2c1O (stereo unspecified) | -6.17% (inactive) |
| CC(=O)c1ccc(OCC(O)CN2CCN(CCO)CC2)cc1 (stereo unspecified) | -2.27% (inactive) |
| O=C(COC(=O)CCCN1C(=O)c2cccc3cccc(c23)C1=O)Nc1cccc(C(F)(F)F)c1 | -5.09% (inactive) |
| CCOc1ccc(OCCNC2CCCC2)cc1 | 6.72% (inactive) |
| Cc1ccc(OCCCNC2CCCC2)cc1 | 2.57% (inactive) |
| COCc1cc(CN2CCCC2)c(O)c2ncccc12 | -3.73% (inactive) |
| O=C(Oc1c(CN2CCOCC2)cc(Cl)c2cccnc12)c1cccs1 | -0.05% (inactive) |
| O=C(Oc1c(CN2CCOCC2)cc(Cl)c2cccnc12)c1ccccc1Cl | 4.13% (inactive) |
| Oc1c(CN2CCN(c3ccccc3)CC2)cc(Br)c2cccnc12 | -1.71% (inactive) |
| O=C(Nc1ccc(-c2nc3cccnc3s2)cc1)c1cccnc1Cl | 16.9% (inactive) |
| CC(=O)Nc1ccc(S(=O)(=O)N2CCN(c3cc(C)nc4ncnn34)CC2)cc1 | -16.9% (inactive) |
| O=C(Nc1ccccc1)Nc1ccc(F)cc1F | -5.6% (inactive) |
| CC(=O)Nc1cccc(NC(=S)Nc2ccc(F)cc2F)c1 | 4.43% (inactive) |
| CCOc1ccc2nc(N(CCCN(C)C)C(=O)c3ccc4c(c3)CCCC4)sc2c1 | 2.97% (inactive) |
| CN(C)CCN(C(=O)C1=COCCO1)c1nc2ccc(F)cc2s1 | -3.62% (inactive) |
| Cc1ccc(C(=O)N(CCCN(C)C)c2nc3ccc(Cl)cc3s2)cc1C | 9.54% (inactive) |
| CN(C)CCCN(C(=O)C1=COCCO1)c1nc2ccc(Br)cc2s1 | -8.06% (inactive) |
| CN(C)CCCN(C(=O)c1ccc2c(c1)CCCC2)c1nc2ccc(F)cc2s1 | 16.4% (inactive) |
| CN(C)CCCN(C(=O)c1sc2ccccc2c1Cl)c1nc2ccc(F)cc2s1 | -7.99% (inactive) |
| Cc1cccc2sc(N(CCCN(C)C)C(=O)c3sc4ccccc4c3Cl)nc12 | -4.13% (inactive) |
| CCN(CC)CCN(C(=O)c1ccc2c(c1)CCCC2)c1nc2ccc(C)cc2s1 | -8.88% (inactive) |
